# Measurements published in paper PMC7819943, “Rice protein-binding microarrays: a tool to detect cis-acting elements near promoter regions in rice”.
# The full ranking holds about 35,000 sequences; the median of “fluorescence intensity (a.u.)” is about 10,000, and the highest 2% start at about 52,000. The entries come from a sample that favours the highest values as a whole.
# Molecular target: T1, OsWOX13 (Oryza sativa, UniProt Q5QMM3 1-267)
# T1 sequence: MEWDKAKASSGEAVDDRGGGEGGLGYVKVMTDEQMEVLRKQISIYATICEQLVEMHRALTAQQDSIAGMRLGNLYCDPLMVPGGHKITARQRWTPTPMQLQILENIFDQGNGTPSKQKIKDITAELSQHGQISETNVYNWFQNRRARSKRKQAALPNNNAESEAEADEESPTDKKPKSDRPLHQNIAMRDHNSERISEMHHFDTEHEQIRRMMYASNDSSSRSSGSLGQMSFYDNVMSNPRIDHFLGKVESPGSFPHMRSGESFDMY
# Assay: protein-binding microarray (RPBM); PBS, 2% BSA, 51.3 ng/ul salmon testes DNA, 50 uM zinc acetate, 200 nM TF, 25 C, 1 h; high values mean tight binding
# Details: protein: recombinant; tags: N-terminal polyhistidine and DsRed monomer fusion (pET32a); label: CyDye5-dUTP incorporated in the synthesized complementary strand; 3' TTTTT single-stranded linker to array surface; dsDNA, one strand shown
# Procedure, shortened: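 In PBS with 2% BSA, salmon testes DNA and 50 µM zinc acetate, 200 nM protein was incubated on a custom Agilent array at 25 °C for 1 h and then washed off. The array had been made double-stranded by primer extension with Cy5-dUTP and blocked with 2% BSA. The proteins were transcription factors fused N-terminally to polyhistidine and DsRed, expressed in E. coli BL21-CodonPlus and purified on Ni–NTA. The binding signal is per-feature fluorescence intensity (arbitrary units) from an Axon 4000B scanner.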
row,Sequence,binding signal
1,ATCGGCATGTTCACCAGCTCTGATTGGTAGTACGATTTTACGGAGTCACCTAGTGCAG,5140 fluorescence intensity (a.u.)
2,TTCCGATTATTATTTGTATTTATTAATTTAGGATTTCTCTCGGAGTCACCTAGTGCAG,8170 fluorescence intensity (a.u.)
3,CTAAATTGAATCTATCCACTTTGCCTCCTAAACTCACCCCCGGAGTCACCTAGTGCAG,54600 fluorescence intensity (a.u.)
4,ATTTGAAATTTAAATTTTAGCTTTTGCTTTAGTTTATTTGCGGAGTCACCTAGTGCAG,8720 fluorescence intensity (a.u.)
5,CGGTTAGATTACATTGGTACCTCATGATATCTCGTACCTCCGGAGTCACCTAGTGCAG,4680 fluorescence intensity (a.u.)
6,GTGGATATCAATCTGTATATACTAGATCCCCACCCACCATCGGAGTCACCTAGTGCAG,6630 fluorescence intensity (a.u.)
7,AGTGATTAGATTAGTGAACTGATTAACATTTCTTGTGTTCCGGAGTCACCTAGTGCAG,64700 fluorescence intensity (a.u.)
8,GCGAACTTAATTGCTGCTAGAATGCTGCTGAAATTGGTGACGGAGTCACCTAGTGCAG,8360 fluorescence intensity (a.u.)
9,TATGATTTATAAATTAATGGATTTAAAGTTTTAAGTTAATCGGAGTCACCTAGTGCAG,43900 fluorescence intensity (a.u.)
10,AAGGTTGTTAATTACAAACCATGTTTCGTACTACAACTCTCGGAGTCACCTAGTGCAG,4580 fluorescence intensity (a.u.)
11,AATTGATTAAGATGATGATGAAAGATAATACAGCTCGATCCGGAGTCACCTAGTGCAG,27100 fluorescence intensity (a.u.)
12,TAAGTAATTATTAATTCTTTTCCTATCATTTGATTTATTGCGGAGTCACCTAGTGCAG,11700 fluorescence intensity (a.u.)
13,TATGTTCTTGATTTGTCCTGTTACATTGCTGACATATGTGCGGAGTCACCTAGTGCAG,8650 fluorescence intensity (a.u.)
14,AAATAACTGGTGGATATTTGTACGCTGCCCCTGAGGAACTCGGAGTCACCTAGTGCAG,3900 fluorescence intensity (a.u.)
15,GTAAATTGGCATTGGTTTGATTTATGTTTGCAATGCAGCGCGGAGTCACCTAGTGCAG,58200 fluorescence intensity (a.u.)
16,TAGATGATTGCACTAGATTTTGCTTTGTGTACTTATTGAACGGAGTCACCTAGTGCAG,32900 fluorescence intensity (a.u.)
17,CTAAAATTGGAGACGTCACTACAAACGTACGCACTCTTTGCGGAGTCACCTAGTGCAG,6760 fluorescence intensity (a.u.)
18,CCTGACATCTCTCAATCGGACGGTGGATACCACCTCACCGCGGAGTCACCTAGTGCAG,3620 fluorescence intensity (a.u.)
19,GTTTGATGAGTCCGGAATAGCATATAGCACATGGAATTGGCGGAGTCACCTAGTGCAG,3510 fluorescence intensity (a.u.)
20,CAGAATGATTGTGCTTAATTGTAAAATTGATTTTAGGATTCGGAGTCACCTAGTGCAG,61100 fluorescence intensity (a.u.)
21,AAACCTATGACAATCAACCTTTTGACTGTCATACTAGCTCCGGAGTCACCTAGTGCAG,9360 fluorescence intensity (a.u.)

row,Sequence,binding signal
1,TGTTTGCGATTGATTTGTACTACACAGTGGGTGCTTCTCCCGGAGTCACCTAGTGCAG,35300 fluorescence intensity (a.u.)
2,TATTTTAGATTGATATACAATCTTTTGTGGTGTTAGCACTCGGAGTCACCTAGTGCAG,52900 fluorescence intensity (a.u.)
3,ACACATGATTTGCATGCCAACCTTATTTCTCCTTCACTTTCGGAGTCACCTAGTGCAG,16500 fluorescence intensity (a.u.)
4,CTTTGTAGACTGACAGTGATAGTATTGTACTGCTATACGTCGGAGTCACCTAGTGCAG,9250 fluorescence intensity (a.u.)
5,GATCAATTAATATGGAATTTAAAAGTTCAATTAATATGGACGGAGTCACCTAGTGCAG,8910 fluorescence intensity (a.u.)
6,ATATAATTGATAATAAATCAGGGCATGACATGTCACATATCGGAGTCACCTAGTGCAG,56400 fluorescence intensity (a.u.)
7,CAAAACAGACATAATCTTGTTGGACAGACGTAGCCATGAACGGAGTCACCTAGTGCAG,12500 fluorescence intensity (a.u.)
8,CCTAATTGCACCATGATTTGATAATGTTGTGCTACAGTAACGGAGTCACCTAGTGCAG,42600 fluorescence intensity (a.u.)
9,TTGATTGCGAATGATTGGAGCTGGTTGCTGTTGCTAGATCCGGAGTCACCTAGTGCAG,57800 fluorescence intensity (a.u.)
10,TTAGATAAAATTAATTTGTCTTGCTTTTGTAGGCTGCAGACGGAGTCACCTAGTGCAG,27700 fluorescence intensity (a.u.)
11,TAATAATAATAATAATAATAATAATAATAACACATCGCACCGGAGTCACCTAGTGCAG,4120 fluorescence intensity (a.u.)
12,TGGGTAGGGGCAGTTAATTGGGAGGGAATTCCTCCTTCACCGGAGTCACCTAGTGCAG,8890 fluorescence intensity (a.u.)
13,TTATGGCTAATCATGAACTAATTAGACTCAAAAGATTCGTCGGAGTCACCTAGTGCAG,23700 fluorescence intensity (a.u.)
14,GTTTTGATAAATTGATTTAAAACGCTTTATAAGAAGTGTCCGGAGTCACCTAGTGCAG,43800 fluorescence intensity (a.u.)
15,TAGATTGATTGTTACTCCGTACATAACCTTGTCTTCTTCGCGGAGTCACCTAGTGCAG,55400 fluorescence intensity (a.u.)
16,ATGTAATTTCACCATAACTATATATTATAATAAGATAAGTCGGAGTCACCTAGTGCAG,8720 fluorescence intensity (a.u.)
17,AATCTTTTCTTAATTCTATAATTATCCTTAACGAATTAGTCGGAGTCACCTAGTGCAG,4150 fluorescence intensity (a.u.)
18,GCTTTCAATAAAACTTCATTAATTGAGGCTAAAATGTTACCGGAGTCACCTAGTGCAG,5100 fluorescence intensity (a.u.)
19,CTTAAATCATGATGATTTTATTGGTTGTTGGCATGCACAGCGGAGTCACCTAGTGCAG,30500 fluorescence intensity (a.u.)
20,GTGATTTTGTTAAACTTAGGCTGCTTGTTTCATCAATTGCCGGAGTCACCTAGTGCAG,3740 fluorescence intensity (a.u.)
21,ATTGATTAGTAGTAATTAATTAGTTATAAACTACACGCGCCGGAGTCACCTAGTGCAG,58700 fluorescence intensity (a.u.)
